Compound activity deposited in PubChem by several laboratories.
Measles CPE = protection of cells from measles virus. Measles virus-infected cells, CPE protection, absorbance. protection (pct of control), % at 4 µM. actives 1.5% (n = 140,000). AID 841; in the data active = protection mostly above about 24%, no sharp cut-off; inactive = mostly below about 26%
CYP2C19 act = increases human CYP2C19 enzyme activity. activation factor at 5 µM. 96,000 tested, under 10 active. recombinant CYP2C19, luciferin-H EGE luminescence; hits give high values; 0 = fully inhibited enzyme, 1 = untreated enzyme;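 active = activation factor of at least 2 at 5 µM in the primary screen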
CYP2C19 inhib = inhibitors of human CYP2C19 | AID 778 | CYP2C19 Supersomes, luciferin-H EGE luminescence, 30 min | P33261 | actives 21% (n = 96,000) | inhibition, % at 5 µM;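 active = CYP2C19 inhibition above a set limit at 5 µM in the primary screen, cut at about 50% in these data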
CYP2C9 activ = CYP2C9 (human) activation. P11712. recombinant CYP2C9, luciferin-H conversion, luminescence; hits give high values; factor 1 = untreated enzyme, 0 = blocked. activation factor at 5 µM. actives 1.4% (n = 96,000);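 active = activation factor of 2 or more for CYP2C9 at a 5 µM dose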
Target sequence (P11712 whole entry, looked up): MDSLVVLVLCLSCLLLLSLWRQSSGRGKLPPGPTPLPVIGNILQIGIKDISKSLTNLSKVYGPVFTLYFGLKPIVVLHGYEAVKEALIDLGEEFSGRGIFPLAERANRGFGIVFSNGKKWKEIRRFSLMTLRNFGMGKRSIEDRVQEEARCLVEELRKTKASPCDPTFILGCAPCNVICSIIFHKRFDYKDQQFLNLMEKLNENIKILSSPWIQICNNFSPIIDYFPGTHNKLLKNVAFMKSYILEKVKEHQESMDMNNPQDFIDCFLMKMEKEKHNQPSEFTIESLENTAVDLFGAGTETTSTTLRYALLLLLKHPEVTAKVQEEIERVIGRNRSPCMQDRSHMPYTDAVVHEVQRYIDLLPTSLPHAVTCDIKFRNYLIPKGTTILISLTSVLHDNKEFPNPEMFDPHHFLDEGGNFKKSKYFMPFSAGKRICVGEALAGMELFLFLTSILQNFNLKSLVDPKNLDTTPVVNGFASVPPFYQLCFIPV
CYP2C9 inh = inhibitors of human CYP2C9; P11712; CYP2C9 Supersomes, luciferin-H conversion, luminescence; inhibition, % at 5 µM; actives 20% (n = 96,000); AID 777;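 active = blocking of liver enzyme CYP2C9 beyond about 50% at 5 µM, limit read from the data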
Numbers stand for hits; . = inactive; / = no result given. Hits are enriched below; roughly 22% of the tested compounds scored in any of these assays.

SMILES | Measles CPE | CYP2C19 act | CYP2C19 inhib | CYP2C9 activ | CYP2C9 inh
O=C(NCCCn1ccnc1)c1noc2c1CCc1ccccc1-2 | . | . | 83 | . | 50
O=C(CSc1nc(C2CCCCC2)n(-c2ccccc2)n1)NCCN1C(=O)CSC1=O | . | . | 95 | . | 98
COc1cccc(-c2c(NC(=O)c3ccco3)n(-c3ccc(C)cc3)nc(C)c2=O)c1 | . | . | . | . | .
CSc1nc(-c2ccccc2)ccc1C(N)=O | . | . | . | . | .
COC(=O)c1ccccc1N(Cc1ccccc1)S(C)(=O)=O | . | . | 78.3 | . | .
Clc1cccc(-c2cc3nc4c(c(N5CCNCC5)n3n2)CCCC4)c1 | . | / | / | / | /
Cc1oc2ccc(NS(=O)(=O)c3ccccc3)cc2c1C(=O)Nc1ccccc1 | . | / | / | / | /
CN1CCN(c2nc3c(c(=O)n(C)c(=O)n3C)n2Cc2cccc3ccccc23)CC1 | . | . | . | . | .
CCOc1ccccc1C1CC(=O)NC(SCC)=C1C#N (configuration not stated) | . | . | . | . | .
COc1ccc(-c2nc(CNS(=O)(=O)c3ccc(OC)c(OC)c3)cs2)cc1 | . | . | 81.9 | . | 55.0
COc1cc2cc(CN(Cc3nnnn3Cc3ccccc3)CC3CCCO3)c(=O)[nH]c2cc1OC (configuration not stated) | . | . | 98 | . | 68
CC1CCc2nc(NC(=O)c3ccc(S(=O)(=O)N4CCCc5ccccc54)cc3)sc2C1 (configuration not stated) | . | . | . | . | 54
COc1ccc(OC)c2c1sc(=NC(=O)c1ccco1)n2C | . | . | . | . | .
Cc1cccc(NC(=S)NNC(=O)Cc2ccccc2)c1 | . | / | / | / | /
CCOC(=O)C1C(=O)NC(c2ccccc2)=NC1c1ccc(C(C)C)cc1 (configuration not stated) | . | . | . | . | .
O=C(N/N=C/c1cccc(Oc2ccccc2)c1)c1ccccc1Br | . | . | . | . | 62.6
N#C/C(=C\c1ccc(-c2ccccc2)cc1)c1nc(-c2ccco2)cs1 | . | / | / | / | /
Cc1ccc(C)c(NS(=O)(=O)c2cc(C(=O)Nc3ccccc3-c3ccccc3)ccc2Cl)c1 | . | . | 79.3 | . | 69.7
CN(C)c1nn(C(=O)Nc2cccc(C(F)(F)F)c2)cc1-c1ccccc1 | . | . | . | . | .
CC1CN(S(=O)(=O)c2cccc(C(=O)OCc3cc(=O)oc4cc(O)ccc34)c2)CC(C)O1 (configuration not stated) | . | . | 69 | . | 83
CCc1ccc(/C=C2/C(=O)N(c3ccccc3)C(=S)N2CC(=O)OC)s1 | . | / | / | / | /
COc1ccc(Cl)cc1N1C(=O)[C@@H]2C(c3cccc(OC)c3OC)=NO[C@@H]2C1=O | . | . | . | . | .
CCn1ncc(/C=N/NC(=O)c2ccc3c(c2)OCO3)c1C | . | . | . | . | .
CCOC(=O)C1=C(C)NC2=C(C(=O)CCC2)C1c1ccc(N(C)C)cc1 (configuration not stated) | . | . | . | . | .
COc1ccccc1N(CC(=O)N/N=C/c1ccc(OCC(=O)NCc2ccco2)cc1)S(=O)(=O)c1ccc(C)cc1 | . | . | 88.8 | . | 95.8
SMILES | Measles CPE | CYP2C19 act | CYP2C19 inhib | CYP2C9 activ | CYP2C9 inh
Cc1cc(C(=O)N2CCN(C(c3ccccc3)c3ccccc3)CC2)no1 | . | . | . | . | .
NC1=NC(c2ccccc2Cl)n2c(nc3ccccc32)N1 (configuration not stated) | . | . | . | . | .
Cc1ccc(S(=O)(=O)NCCCOC(=O)Nc2ccncc2)cc1 | . | . | 92 | . | 100
CCCCOc1cccc(C(=O)N(Cc2ccco2)C2CCS(=O)(=O)C2)c1 (configuration not stated) | . | . | . | . | 81.9
O=C(COc1cccc2cccnc12)N1CCc2ccccc2C1 | . | . | 88 | 3.2 | .
COc1ccc(-n2c(C)nc3c(cnn3-c3ccc(C)c(C)c3)c2=O)cc1 | . | . | . | . | .
Cn1ncc(C#N)c1NC(=O)c1cc(-c2ccccc2Cl)on1 | . | . | . | . | .
O=C(O)c1cc(S(=O)(=O)O)ccc1O | 54.9 | . | . | . | .
OC(COc1ccccc1)CN1CCN(c2ncccn2)CC1 (configuration not stated) | . | . | . | . | .
COc1ccc(C(=O)CSc2nc3ccccc3n2CC(=O)c2ccccc2)cc1 | / | . | 54 | . | 76
CO/N=C(/CNC(=O)c1ccc(Cl)cc1Cl)c1ccc(Cl)cc1 | . | . | 62 | . | .
Cn1c(-c2ccc(-c3ccccc3)cc2)c[nH]c1=S | . | . | 88.7 | . | 64.0
CCc1nc(SCc2cccnc2)c2c(=O)n(C)c(=O)n(C)c2n1 | . | . | 94 | . | .
O=C(Nc1ccc(N2CCCCC2)c(Cl)c1)c1cccnc1 | 61 | . | . | . | .
Cn1c(=O)c2c(nc(Br)n2Cc2ccccc2Cl)n(C)c1=O | . | . | 77 | . | .
CN(C)c1ccc2c(c1)OC(N)=C(C#N)C2c1cccc(F)c1 (configuration not stated) | . | . | 92.4 | . | 80.5
CC(=O)Nc1ccc(OCC(O)CN2CCN(S(=O)(=O)c3ccc(NC(C)=O)cc3)CC2)cc1 (configuration not stated) | . | . | . | . | 70.0
COc1ccc(NC(=O)CC2SC(=Nc3ccccc3)NC2=O)cc1 (configuration not stated) | . | . | . | . | .
O=C(CSc1nnc(C2COc3ccccc3O2)o1)Nc1nccs1 (configuration not stated) | . | . | . | . | .
Clc1ccc(SCc2cn3cccnc3n2)cc1 | . | . | . | . | .
COc1ccccc1-c1ccc(=O)n(CC(=O)NCc2ccc3c(c2)OCO3)n1 | . | . | 56 | . | .
CC(=O)Nc1ccc(S(=O)(=O)Nc2c(C)nn(-c3ccccc3)c2C)cc1 | . | . | . | . | .
CCCN1CCN(CCCNC(=O)C2CCCN(c3nnc(-n4cccc4)s3)C2)CC1 (configuration not stated) | . | . | . | . | .
O=c1[nH]c(SCc2n[nH]c(=S)n2-c2ccccc2)nc2ccccc12 | . | . | 73 | . | 80
COc1ccc(C(=O)c2ccc(OC)c3cccc(O)c23)cc1OC | . | . | . | . | 83.7
SMILES | Measles CPE | CYP2C19 act | CYP2C19 inhib | CYP2C9 activ | CYP2C9 inh
COC(=O)c1c(NC(=O)COC(=O)[C@@H](NS(=O)(=O)c2ccc(C)cc2)C(C)C)sc2c1CCC2 | . | / | / | / | /
c1nc(N2CCC3(CC2)OCCO3)c2c3c(sc2n1)CCCC3 | . | . | 85.4 | . | 62.6
Cc1cccc(NC(=O)c2ccccc2OCC(=O)c2ccccc2)c1 | . | . | 58 | . | 73
COc1cccc(-n2c(Cc3cc(=O)[nH]c(=O)[nH]3)nnc2SC(C)C)c1 | . | . | . | . | .
N#Cc1cc2sc3nnc(-c4ccncc4)n3c2cc1C#N | . | . | 92.4 | . | 65.1
O=S(=O)(Nc1ccc(N=Nc2ccccc2)cc1)c1ccccc1 | . | / | / | / | /
COc1ccc(NC(=O)c2oc3ccccc3c2NC(=O)C(C)(C)C)cc1 | . | . | . | . | .
COc1ccc(-n2c(SCC(=O)Nc3cc(C)on3)nc3c(c2=O)SCC3)cc1 | . | / | / | / | /
CC(C)CCNC1=CC(=O)CC(c2ccccc2)C1 (configuration not stated) | . | / | / | / | /
CSc1cccc(NS(=O)(=O)c2ccc3c(c2)oc(=O)n3C)c1 | . | . | 97 | . | 53
